The list is not random: actives were taken first. Their share in the collection is about 2.6%.
eIF4E-4G inh: inhibitors of eIF4E and eIF4G interaction in translation initiation; TR-FRET eIF4E-eIF4GI(517-606) binding, 2 h; 220,000 tested, 0.37% active; inhibition, % at 21.7 µM;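 active = inhibition above about 30%, limit read from the data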;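 also: 0% = full FRET control wells and 100% = background wells lacking eIF4GI fragment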
Mcl1 Bid PPI: Mcl-1/Bid interaction inhibition. TR-FRET Mcl-1/Bid-Dy647 peptide binding, 1536-well. inhibition, % at 21.7 µM. 220,000 tested, 0.97% active. AID 1021;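 active = compounds that cut the binding signal by more than half at the single screening dose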;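 also: His-tagged Mcl-1 with europium anti-His antibody binding Bid BH3 peptide; 0% = Mcl-1 plus peptide wells and 100% = peptide-only wells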
Target sequence (Q07820 whole entry, looked up): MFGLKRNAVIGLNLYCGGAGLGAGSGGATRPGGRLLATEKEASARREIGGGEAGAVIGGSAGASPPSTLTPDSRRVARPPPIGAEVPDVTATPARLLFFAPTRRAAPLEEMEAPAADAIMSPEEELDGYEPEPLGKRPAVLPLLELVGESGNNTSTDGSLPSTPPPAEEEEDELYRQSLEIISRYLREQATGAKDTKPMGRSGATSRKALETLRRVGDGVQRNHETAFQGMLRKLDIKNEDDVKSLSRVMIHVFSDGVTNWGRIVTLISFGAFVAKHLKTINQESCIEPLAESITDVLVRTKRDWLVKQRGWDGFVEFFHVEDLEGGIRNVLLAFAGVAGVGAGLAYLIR
Mcl-1 Bim block: disrupts Bim peptide binding to human Mcl-1; Bead-based flow cytometry, Bim peptide-Mcl-1 binding; Q07820; 190,000 tested, 0.1% active; inhibition, % at 10 µM; in the data active = inhibition above about 40%;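 also: 0% = no compound tracer wells and 100% = peptide blocker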
14-3-3 Bad PPI: disrupts binding of bovine 14-3-3 zeta to phospho-Bad peptide; P63103; TR-FRET 14-3-3zeta/Dy647-pBad peptide displacement, 1 h; inhibition, % at 21.7 µM; 220,000 tested, 0.71% active; AID 781;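 active = inhibition above about 70%, limit read from the data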;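 also: 0% = full 14-3-3 plus peptide FRET controls and 100% = background without 14-3-3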
Target sequence (P63103 whole entry, looked up): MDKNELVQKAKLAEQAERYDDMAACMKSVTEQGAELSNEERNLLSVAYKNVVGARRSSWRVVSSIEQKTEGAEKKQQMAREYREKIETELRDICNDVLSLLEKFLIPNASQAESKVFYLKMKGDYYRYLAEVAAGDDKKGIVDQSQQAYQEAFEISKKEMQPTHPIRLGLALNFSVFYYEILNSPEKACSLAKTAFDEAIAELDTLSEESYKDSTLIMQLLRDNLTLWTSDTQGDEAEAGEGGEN
MCL1 BIM primary: inhibitors of human MCL1 binding to BIM-BH3 peptide. Q07820. GST-MCL1 / FITC-Bim-BH3 fluorescence polarization. inhibition, % at 10.9 µM. 320,000 tested, 0.68% active. AID 2057;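 active = inhibition above the mean inhibition of all tested compounds plus 3 SD, set per campaign, cut at about 40% in these data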;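 also: 0% = DMSO wells and 100% = unlabeled Bim-BH3 peptide control; higher means more loss of mP so more displacement of Bim peptide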
Mcl1-Noxa inh: Mcl-1/Noxa interaction inhibition; inhibition, % at 21.7 µM; TR-FRET Mcl-1/Noxa peptide binding, 2 h; 220,000 tested, 1.5% active; AID 1022; Q07820;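 active = compounds that cut the protein-peptide binding signal by more than 50% relative to plate controls in a single-dose test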;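 also: His-tagged Mcl-1 with rhodamine Noxa BH3 peptide and terbium anti-His antibody; 0% = Mcl-1 plus Noxa peptide wells and 100% = peptide-only wells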
* = called active by the depositor; . = no result given; [ ] = remark or other dose.

SMILES	eIF4E-4G inh	Mcl1 Bid PPI	Mcl-1 Bim block	14-3-3 Bad PPI	MCL1 BIM primary	Mcl1-Noxa inh
O=S(=O)(Nc1nc(-c2sccc2Cl)cs1)c1cc(Cl)ccc1Cl	9	42	0	87*	23	36
COc1ccc(-c2csc(NC(=S)NC(=O)/C=C/c3ccco3)n2)cc1OC	22	70*	-6	21	-24	52*
CN(C)C(=O)c1sccc1Oc1ccc(F)cc1[N+](=O)[O-]	1	-4	-1	-1	8	5
COc1ccc(OC)c(C(c2nnnn2Cc2ccccc2)N2CCC(C(N)=O)CC2)c1 (configuration not stated)	24	-14	-2	-4	5	9
O=C(O)C1CCCCC1C(=O)Nc1nc(-c2ccc(Cl)s2)cs1 (configuration not stated)	12	-114	1	14	25	71*
COc1ccc(CN2C(=O)c3ccccc3C2=O)cc1C(=O)N(C)CC(=O)Nc1ccc(F)cc1	.	.	.	.	2	.
O=C(NCCC(=O)N1CCC2(CC1)NCCc1[nH]cnc12)c1cccc(Br)c1	.	.	.	.	7	.
CCOC(=O)c1cc2c(=O)n3ccccc3nc2n(Cc2ccco2)c1=NC(=O)c1cccnc1	5	-71	3	-5	18	51*
Cc1ccc2c(c1)c1ccc3c(c1n2C)C(=O)C=CC3=O	7	23	.	6	.	108*
NCCCC[C@@H]1NC(=O)c2cc([N+](=O)[O-])cc(I)c2SC[C@@H](C(N)=O)NC(=O)[C@H](Cc2ccc(O)cc2)NC1=O	2	30	-2	72*[fluorescence artefact?]	6	54*
O=C(Nc1cccc(S(=O)(=O)N2CCCCCC2)c1)C1CCC1	.	.	.	.	-3	.
O=C(/C=C/c1ccco1)Nc1ccc(N2CCCC2)cc1	14	-61	-2	5	8	64*
O=C(O)c1cccc(-n2cccc2/C=C2/NC(=O)N(c3ccc(Cl)cc3)C2=O)c1	71*	98*	6	94*	.	113*
c1ccc2c(c1)OCc1cn[nH]c1-2	51*	-10	.	2	4	-7
O=C(/C=C\Nc1ccc(S(=O)(=O)Nc2ncccn2)cc1)c1cccc2ccccc12	-3	96*	.	-3	2	-26
Cc1cccc2c(N=O)c(O)[nH]c12	0	-50	.	6	2	55*
Cn1c(SCC(=O)NCc2ccc3c(c2)OCO3)nnc1-c1cccs1	-11	-13	-1	-8	-2	0
O=C(CCN1C(=O)/C(=C/c2ccc(F)cc2)SC1=S)NNC(=O)c1cccnc1	2	-5	4	5	11	15
Cc1cc(O)c2c(c1)C(=O)c1cc(O)cc(O)c1C2=O	.	.	.	.	-20	.
CN(C)c1cc(NC(=O)CN2CCCC2)c2ccccc2n1	2	37	.	38	4	54*
O=C(NC1CCCCC1)C(c1ccc2ncccc2c1)N(Cc1ccccc1)C(=O)c1ccc2c(c1)OCCO2 (configuration not stated)	8	86*	0	-7	2	61*
Cc1c2cnn(CC(=O)Nc3c(F)c(F)cc(F)c3F)c(=O)c2c(C)n1Cc1ccc(F)cc1	11	-16	-2	-3	7	62*
CCOC(=O)c1sc2nc3c(SCCC#N)cc(C(=O)c4cc(F)ccc4O)cn3c(=O)c2c1C	10	6	-4	-18	-15	27
CC(C)N(CCn1c(SCC(=O)Nc2cccnc2Cl)nc2ccccc2c1=O)C(C)C	.	.	.	.	14	.
C=CCN(Cc1cn(C)nc1-c1cccc(Cl)c1)C1CCS(=O)(=O)C1 (configuration not stated)	-2	-26	1	96*	-8	2
SMILES	eIF4E-4G inh	Mcl1 Bid PPI	Mcl-1 Bim block	14-3-3 Bad PPI	MCL1 BIM primary	Mcl1-Noxa inh
CCCCCCn1cnc2c(c1=O)c1nc3ccccc3nc1n2/N=C/c1ccco1	-15	58*	-1	8	.	39
O=c1cc(O)c2sc(Nc3ccc(F)c(Cl)c3)nc2[nH]1	7	-94	3	-22	-25	53*
COc1cc(CNc2ccc(N3CCCC3)cc2)ccc1OCc1ccccc1	7	-56	2	7	12	36
O=C(CCN1C(=O)/C(=C/c2ccc(Cl)cc2)SC1=S)Nc1cccc(C(=O)O)c1	.	.	.	.	1	.
Cc1ccc2nc(-c3ccc(N4C(=NC(=O)CCC(=O)O)SC5CS(=O)(=O)CC54)cc3)sc2c1 (configuration not stated)	11	-11	-6	11	7	55*
O=C(CN1CCCCC1)Nc1nnc(-c2ccc([N+](=O)[O-])cc2)s1	-2	-22	-2	-1	8	69*
Cc1ccc(-c2nn(-c3ccccc3)cc2C(N)=O)o1	0	-21	0	-9	-14	51*
O=C(O)CCc1nc(-c2cccs2)no1	-3	-5	-5	1	6	84*
Nc1cc(C(=O)OCC(=O)NCCNC(=O)COC(=O)c2ccc(Cl)c(N)c2)ccc1Cl	.	.	.	.	2	.
COc1cc(CC(=O)Nc2ccc3c(c2)CCC3)cc(OC)c1OC	60*[fluorescence artefact?]	-20	-3	-8	-16	15
CCc1nccn1CCC(=O)NC1CC(C)(C)Cc2c1cnn2-c1cccc(F)c1 (configuration not stated)	.	.	.	.	9	.
COc1ccc(C)cc1-n1nnnc1SC/C(O)=C(\C#N)c1nc2ccccc2[nH]1	-4	-37	-13	2	-1	12
COC(=O)CSc1nc(N)c(C#N)c(-c2ccc(O)cc2)c1C#N	3	57*	.	37	4	39
O=C(CN1CCN(S(=O)(=O)c2ccccc2F)CC1)NCC1(N2CCOCC2)CCCCC1	.	.	.	.	-4	.
CC(=O)N(O)CCCCCNC(=O)CCC(=O)N(O)CCCCCNC(=O)CCC(=O)N(O)CCCCCN	3	-7	-2	71*[fluorescence artefact?]	0	2
Cc1cccc(NC(=O)c2cc3cc([N+](=O)[O-])ccc3s2)n1	2	34	5	89*	-9	60*
CC(C)(C)NC(=O)C1Cc2ccccc2CN1 (configuration not stated)	2	4	0	0	7	9
COc1ccc2c(C(=O)CN3CCN(c4ccccc4)CC3)c[nH]c2c1	0	-39	-5	-5	-18	12
NC(=O)C12CCCC(Br)(CCC1)C2	92*	-3	.	7	3	-12
COc1cc(/C=N/Nc2nc3ccccc3[nH]2)ccc1O	1	-15	1	-3	2	34
CC1CCN(c2c(NCC3CCC(C(=O)NC4CCCCCC4)CC3)c(=O)c2=O)CC1 (configuration not stated)	-2	-19	.	86*	-1	36
CCc1ccc(-c2cc(C)no2)cc1S(=O)(=O)N1CCCN(Cc2ccc(F)cc2)C1	.	.	.	.	4	.
O=C(NCc1cccnc1)c1ccc(S(=O)(=O)N2CCCCC2)cc1	1	9	0	-13	1	24
